The values that follow come from PubChem BioAssay.

This is one part of the list. Active and inactive are the calls of the source.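 Rule for the calls: active = Primary-screen hit whose thallium flux fell at least 3 control SD below untreated wells in both duplicates, with normal baseline fluorescence; inactive = the rest.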

The target in this assay is Inward rectifier potassium channel 2 (Mus musculus) (UniProt P35561). The assay can be described thus: mouse Kir2.1 channel blockers, retest, confirmation, cell-based, FluxOR thallium flux, duplicate (AID 2032). The conditions noted are these: Kir2.1-expressing cells, FluxOR thallium flux fluorescence, at 10 µM; hits give low values.
Inward rectifier potassium channel 2 (Mus musculus), sequence (P35561 whole entry, looked up): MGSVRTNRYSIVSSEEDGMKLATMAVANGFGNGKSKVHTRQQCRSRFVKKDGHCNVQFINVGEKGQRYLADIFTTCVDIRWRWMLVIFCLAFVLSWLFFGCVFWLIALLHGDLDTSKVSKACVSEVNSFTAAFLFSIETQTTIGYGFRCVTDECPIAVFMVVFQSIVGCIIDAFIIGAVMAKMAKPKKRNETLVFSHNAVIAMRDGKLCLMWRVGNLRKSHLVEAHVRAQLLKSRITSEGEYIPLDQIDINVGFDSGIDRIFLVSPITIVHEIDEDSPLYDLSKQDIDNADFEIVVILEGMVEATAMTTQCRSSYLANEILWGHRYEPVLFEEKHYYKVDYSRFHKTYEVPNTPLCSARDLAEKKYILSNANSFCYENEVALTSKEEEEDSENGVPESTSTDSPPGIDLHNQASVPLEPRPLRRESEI
With `CC(NC(=O)Nc1ccccc1)c1ccccc1` (centres undefined), the outcome was inactive. Still for that read-out and setting: next, `CCCc1nc2sc3c(c2c(=O)n1NC(=O)CCCl)CCCC3`: “inactive”; `Cc1cccc(NC(=O)c2nc(S(=O)(=O)Cc3ccccc3)ncc2Cl)c1`: “inactive”; `CCC1(C)Cc2c(sc3[nH]c(=S)n(Cc4ccccc4)c(=O)c23)CO1` (centres undefined): “inactive”. With `CCCCNC(=O)Nc1c(C)cc(SC#N)cc1C`, the call was inactive. The same measure, in the same setting: next, `O=C(NC(Nc1nc2ccc([N+](=O)[O-])cc2s1)(C(F)(F)F)C(F)(F)F)c1ccccc1`: “inactive”; `COc1cccc(NC(=O)C2C(c3ccccc3)C2(Cl)Cl)c1` (centres undefined): “inactive”; `Cc1cccc(NC(=S)NC(=O)c2ccc(Br)o2)c1`: “inactive”.

On to `O=C(Nc1ccc(Oc2ccccc2)cc1)c1ccco1`, for which the compound was called inactive.

For the compound `S=C(NCc1ccc(Cl)cc1)NC12CC3CC(CC(C3)C1)C2`, the compound was classed as inactive. As to `CS(=O)(=O)c1sc(C(=O)NC(=S)Nc2ccc(OC(F)(F)F)cc2)c2c1C=CCC2`, the result was inactive. Turning to `COc1ccc(C(=O)Nc2ncc3c(n2)-c2ccccc2CC3)cc1`, the call was inactive.

Take `Oc1c(Cl)cc(Cl)cc1/C=N/c1ncn[nH]1`: the result was inactive.

Turning to `Cc1ccc2nc(C)c3c(c2c1)N(c1ccccc1)CC3`, the Tl flux remaining, % of negative control (hits give low values) was 27.5% (active). Take `CCn1c(O)c(N=NC2=NC(=O)CS2)c2cc(C)ccc21`: the compound was classed as inactive.

As for `Cc1ccc(S(=O)(=O)N2CCN(C(=O)COC(=O)c3c(C)cc(C)cc3C)CC2)c(C)c1`, the compound was called inactive. As for `Cc1cc2oc3ccc(NCCC4CCCN4C)cc3c(=O)c2cc1C` (centres undefined), the compound was classed as inactive. Turning to `O=C(NNC1=C(C(=O)C(F)(F)F)CCC1)c1ccncc1`, the compound was called inactive. With `CC(NC(=O)Nc1cccc([N+](=O)[O-])c1)c1ccc2c(c1)OCO2` (centres undefined), the compound was classed as inactive.
